Results: PubChem BioAssay AID1159580 (chemical genetic matrix, 2015)
The campaign covered roughly 5,500 compounds. About 2,000 (36%) were called active. Another 18% or so got no clear call; they are omitted. No stated cut-off is given here; in the data, active means normalized growth mostly below about 0.91 (no sharp cut-off); inconclusive means no clear call, values can overlap the other calls; inactive means mostly above about 0.92. The list shows a part of the results.

Assay: chemical genetic growth profiling, strain panel (AID 1159580);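 further: tested at 20 µM; growth read once vehicle control cultures reached saturation at 30 °C; 1 = growth at the plate median or of vehicle wells; lower values mean less growth of the strain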
Settings: S. cerevisiae deletion strains, growth OD

Measured: normalized growth

N#Cc1nn(-c2c(Cl)cc(C(F)(F)F)cc2Cl)c(N)c1S(=O)C(F)(F)F (stereo not drawn)
active: locus YBR009C, strain hhf1, active compounds read low 0.895 | locus YDR137W, strain rgp1, active compounds read low 0.576 | locus YDR195W, strain ref2 1.15 [resistant] | locus YLR221C, strain rsa3, active compounds read low 0.89 | locus YLR262C, strain YPT6 (second series), active compounds read low 0.521 | locus YLR342W, strain FKS1, active compounds read low 0.889 | locus YML120C, strain ndi1, active compounds read low 0.909
inactive: locus YAL021C, strain ccr4, active compounds read low 0.995 | locus YAL026C, strain drs2, active compounds read low 0.947 | locus YAL030W, strain snc1, active compounds read low 0.986 | locus YBL061C, strain skt5, active compounds read low 0.99 | locus YBR023C, strain chs3, active compounds read low 1 | locus YBR171W, strain sec66, active compounds read low 0.961 | locus YBR231C, strain swc5, active compounds read low 1.01 | locus YBR279W, strain paf1, active compounds read low 1 | locus YCL011C, strain gbp2, active compounds read low 0.951 | locus YCL016C, strain dcc1, active compounds read low 1.04 | locus YCL069W, strain vba3, active compounds read low 0.998 | locus YCR088W, strain abp1, active compounds read low 0.993 | locus YDL005C, strain med2, active compounds read low 0.987 | locus YDL040C, strain nat1, active compounds read low 0.982 | locus YDR001C, strain nth1, active compounds read low 0.992 | locus YDR069C, strain doa4, active compounds read low 0.965 | locus YDR159W, strain sac3, active compounds read low 0.888 | locus YDR297W, strain sur2, active compounds read low 0.961 | locus YDR334W, strain swr1, active compounds read low 0.962 | locus YDR335W, strain msn5, active compounds read low 1.01 | locus YDR392W, strain spt3, active compounds read low 0.785 | locus YEL003W, strain gim4, active compounds read low 0.936 | locus YEL037C, strain rad23, active compounds read low 0.986 | locus YEL061C, strain CIN8 (second series), active compounds read low 0.973 | locus YER015W, strain faa2, active compounds read low 0.955 | locus YER016W, strain bim1, active compounds read low 1.01 | locus YER111C, strain swi4, active compounds read low 1.01 | locus YER155C, strain BEM2 (second series), active compounds read low 1.02 | locus YFR010W, strain ubp6, active compounds read low 0.939 | locus YGL167C, strain pmr1, active compounds read low 0.966 | locus YGL173C, strain kem1, active compounds read low 0.979 | locus YGL227W, strain vid30, active compounds read low 0.99 | locus YGL240W, strain doc1, active compounds read low 0.959 | locus YGL253W, strain hxk2, active compounds read low 0.929 | locus YHR013C, strain ard1, active compounds read low 1.01 | locus YHR027C, strain rpn1, active compounds read low 0.968 | locus YHR030C, strain SLT2, active compounds read low 1.01 | locus YHR079C, strain IRE1, active compounds read low 1.02 | locus YHR142W, strain chs7, active compounds read low 0.956 | locus YJL092W, strain hpr5, active compounds read low 0.992 | locus YJL095W, strain BCK1 (second series), active compounds read low 0.983 | locus YJL095W, strain BCK1, active compounds read low 0.991 | locus YJL115W, strain asf1, active compounds read low 0.99 | locus YJL129C, strain trk1, active compounds read low 1.01 | locus YJL154C, strain vps35, active compounds read low 0.978 | locus YJL164C, strain tpk1, active compounds read low 0.926 | locus YJL166W, strain qcr8, active compounds read low 0.94 | locus YJR066W, strain TOR1, active compounds read low 0.962 | locus YKL160W, strain elf1, active compounds read low 1.03 | locus YKR026C, strain gcn3, active compounds read low 0.98 | locus YKR091W, strain srl3, active compounds read low 0.989 | locus YLL001W, strain dnm1, active compounds read low 0.918 | locus YLL026W, active compounds read low 0.984 | locus YLL041C, strain sdh2, active compounds read low 0.996 | locus YLR027C, strain aat2, active compounds read low 0.955 | locus YLR113W, strain HOG1, active compounds read low 0.964 | locus YLR258W, strain gsy2, active compounds read low 1.01 | locus YLR320W, strain mms22, active compounds read low 0.907 | locus YLR357W, strain rsc2, active compounds read low 0.979 | locus YLR370C, strain arc18, active compounds read low 1.01 | locus YLR384C, strain iki3, active compounds read low 1.01 | locus YMR058W, strain fet3, active compounds read low 0.952 | locus YMR125W, strain sto1, active compounds read low 1.03 | locus YMR129W, active compounds read low 1.01 | locus YMR205C, strain PFK2, active compounds read low 0.981 | locus YMR231W, strain pep5, active compounds read low 0.998 | locus YNL071W, strain lat1, active compounds read low 0.978 | locus YNL183C, strain NPR1, active compounds read low 0.951 | locus YNL209W, strain ssb2, active compounds read low 0.995 | locus YNL248C, strain rpa49, active compounds read low 1.01 | locus YNL322C, strain KRE1 (second series), active compounds read low 1 | locus YNR049C, strain mso1, active compounds read low 1 | locus YOR001W, strain rrp6, active compounds read low 0.901 | locus YOR070C, strain gyp1, active compounds read low 1 | locus YOR080W, strain dia2, active compounds read low 0.991 | locus YOR083W, strain WHI5, active compounds read low 0.941 | locus YOR106W, strain vam3, active compounds read low 0.981 | locus YOR231W, strain MKK1, active compounds read low 1 | locus YOR265W, strain rbl2, active compounds read low 0.967 | locus YOR270C, strain vph1, active compounds read low 0.794 | locus YOR290C, strain snf2, active compounds read low 1.02 | locus YPL051W, strain arl3, active compounds read low 1.04 | locus YPL078C, strain atp4, active compounds read low 0.99 | locus YPL106C, strain sse1, active compounds read low 1.15 | locus YPL240C, strain hsp82, active compounds read low 0.996 | locus YPL256C, strain CLN2, active compounds read low 1.04
